Screening data deposited in PubChem BioAssay by National Center for Advancing Translational Sciences (NCATS).
Hits are enriched below; roughly 8.7% of the tested compounds scored in any of these assays.
Pf growth 48h – P. falciparum growth inhibition at 48 hours (one generation). hit rate 5.9% among 310,000. Potency, µM (doses to about 28.7 µM), for inactives: at the top dose activity change, negative = inhibition, actives largely listed as inhibitors. P. falciparum luciferase growth in erythrocytes, 48 h. AID 504832
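Read-out is firefly luciferase luminescence from an integrated reporter in P. falciparum, so falling signal marks reduced parasite growth. Infected erythrocytes were at 2% hematocrit and 0.1% parasitemia (final) in Albumax-supplemented RPMI 1640.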
Vaccinia mCherry – vaccinia inhibition (mCherry reporter) | Vaccinia virus mCherry reporter infection, fluorescence | Potency, µM (doses to about 36.5 µM), for the others: at the top dose activity change, negative = inhibition, actives largely listed as inhibitors | hit rate 0.63% among 310,000 | AID 720579; calls by dose curve; tested in A549 cells; further: nearly all actives have a fitted effect of over 35% in size
Vaccinia Venus – inhibitors of vaccinia virus (Venus reporter); Vaccinia virus Venus reporter expression, fluorescence; Potency, µM (highest dose often 36.5 µM), without a hit: top-dose activity change, negative = inhibition, hits mostly inhibitors; hit rate 0.46% among 330,000; AID 720580; calls by dose curve; tested in A549 cells; further: nearly all actives have a fitted effect of over 30% in size
Pf growth 96h – P. falciparum growth inhibition at 96 hours. P. falciparum luciferase reporter growth, 96 h. Potency, µM (top dose mostly 28.7 µM), for the others: top-dose activity change, negative = inhibition, actives largely listed as inhibitors. hit rate 6.9% among 320,000. AID 504834
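P. falciparum expressing integrated firefly luciferase grown in erythrocytes (2% hematocrit, 0.05% parasitemia final) with compounds for 96 hours at 37 C, 5% CO2. Growth inhibition read as loss of luminescence after adding luciferase detection reagent.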
AMA1-RON2 inh – inhibitors of Plasmodium falciparum AMA1-RON2 interaction; AlphaScreen AMA1-biotinylated RON2 peptide binding; Potency, µM (titrated, usually from 58.2 µM), inactives show at the top dose activity change, negative = inhibition, hits mostly inhibitors; hit rate 0.2% among 360,000;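 further: 0% = vehicle wells and -100% = peptide control; nearly all actives have a fitted effect of over 45% in size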
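AMA1 (3D7) with his tag at 25 nM final met compounds first, then biotinylated RON2 peptide at 25 nM; detection used donor plus acceptor beads, 10 µg/mL apiece, read by AlphaScreen after 30 min at room temperature.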
The depositor's hits bear a star; i = inactive; ? = inconclusive; nt = no result shown. Unless noted, the call rests on the fitted dose curve; in most records, active means well fitted curve in the direction sought with a large enough effect; inconclusive means small, poorly fitted or top-dose-only effect, or another doubt; inactive means no such curve, though single readings can be large; an effect the other way counts as inactive or inconclusive. Unless noted, on the % scale 0 is the no-effect control and ±100 the full control effect; potency means the concentration at half of the fitted maximal effect.

SMILES	Pf growth 48h	Vaccinia mCherry	Vaccinia Venus	Pf growth 96h	AMA1-RON2 inh
C/C(=N/NC(=O)c1ccc(C)s1)c1cccnc1	105%	nt	nt	0%	18%
CCS(=O)(=O)Nc1ccc(C2=NN(C(=O)c3ccco3)C(c3cccc(F)c3)C2)cc1 (stereo not given)	?	-29%	?	?	-24%
COc1ccccc1C(=O)Nc1cc2c(cc1N1CCCCC1)n(C)c(=O)n2C	nt	-25%	-21%	nt	nt
COc1ccc(CNC(=O)CCn2c(=O)c3cccn3c3ccc(F)cc32)cc1OC	nt	-4%	-7%	nt	nt
O=C(CCCc1ccccc1)Nc1ccc(S(=O)(=O)N2CCOCC2)cc1	?	-10%	-8%	10µM*	-6%
COc1ccc(CNC(=O)C(c2ccco2)N(Cc2ccccc2)C(=O)Cc2cccs2)cc1 (stereo not given)	?	?	-26%	?	-3%
Cc1cc(NS(=O)(=O)c2ccc(NC(=O)/C=C/c3ccc(C)o3)cc2)nc(C)n1	14%	nt	nt	7.4µM*	-1%
Brc1ccc(OCCOc2cccc3cccnc23)cc1	2%	-21%	-10%	18%	-4%
O=C(O)c1ccccc1-c1c2cc(Br)c(=O)cc-2oc2[c]([Hg])c(O)c(Br)cc12	?	i	nt	6.4µM*	nt
COc1cccc(C2=NN(C(=O)c3cccs3)C(O)(C(F)(F)F)C2)c1 (stereo not given)	3.7µM*	?	?	-10%	-5%
CC(=O)NCC(=O)NCC1Cc2cc(C)cc(-c3ccccn3)c2O1 (stereo not given)	nt	5%	4%	nt	nt
CCC(C)NC(=O)c1ccc(CNS(=O)(=O)c2ccc3c(c2)C(C)(C)C(=O)N3C)cc1 (stereo not given)	0%	-1%	2%	9.3µM*	-8%
Cc1ccc(CSc2ccc3nnc(-c4ccccn4)n3n2)cc1	2.9µM*	-8%	-9%	10µM*	-10%
Cc1c(Cl)cccc1NC(=O)Nc1c[nH]c(=O)[nH]c1=O	nt	-15%	-5%	nt	nt
COc1ccccc1C(=O)C1CCCN(C(=O)CSc2ccccn2)C1 (stereo not given)	6%	-21%	-14%	10µM*	-3%
CCOC(=O)N1CCC(NC(=O)CCC(=O)c2ccccc2)CC1	-9%	-13%	-2%	8.3µM*	1%
CCN(CC)CCNC(=O)c1ccc2c(=O)n3nc(Nc4cccc(Cl)c4C)sc3nc2c1	nt	-19%	-19%	nt	nt
Cc1nc(NC(=O)CC(C)C)sc1-c1csc(Nc2ccc(Cl)cc2Cl)n1	?	-9%	-24%	9.3µM*	11%
CCC1CCCCN1CCCNC(=O)c1ccc2c(c1)N(Cc1ccccc1F)C(=O)c1ccccc1S2(=O)=O (stereo not given)	nt	-28%	?	nt	nt
O=C1CC[C@@H](C(=O)NCC2Cc3cc(Cl)cc(-c4ccc5[nH]ccc5c4)c3O2)N1 (stereo not given in full)	nt	-20%	5%	nt	nt
COc1cc(O)c(CC=C(C)C)c(O)c1C(=O)CCc1ccc(O)cc1	9.3µM*	?	?	-11%	-12%
CC1CCN(Cc2ccc(NC(=O)C3CCN(c4nnc(-n5cccc5)s4)CC3)cc2)CC1	7.4µM*	nt	nt	8%	-2%
O=C(Nc1nc2ccccc2s1)c1cccc(S(=O)(=O)N2CCc3ccccc32)c1	?	-23%	-21%	?	54%
CCn1nc(-c2ccccc2)c(-c2ccccc2)c(C(=O)Nc2ccccc2C#N)c1=O	nt	0%	-11%	nt	nt
O=C(Nc1cccc2ccccc12)NC1CCCCC1	45%	i	-2%	0.83µM*	-2%
SMILES	Pf growth 48h	Vaccinia mCherry	Vaccinia Venus	Pf growth 96h	AMA1-RON2 inh
COc1ccc(N2CCN(Cc3csc(C)c3-c3ccc(C)cc3)CC2)cc1	10µM*	-13%	-2%	0%	10µM*
Cc1ccc(CNC(=O)CC2Oc3ccccc3NC2=O)cc1 (stereo not given)	nt	-16%	-12%	nt	nt
CCOc1ccc(CCNC(=O)c2[nH]c3cc(OC)ccc3c2Sc2ccccc2)cc1OCC	nt	-7%	-17%	nt	nt
CCN(CC)C(=O)CSc1nc(N)c(C(=O)Nc2ccc(OC)cc2)s1	13%	13µM*	?	0%	-9%
CC(C)n1cnc2c(Nc3ccc(F)c(Cl)c3)nc(NCCO)nc21	-14%	10µM*	?	?	-12%
O=C(CNS(=O)(=O)c1ccccc1F)OCC(=O)c1c[nH]c2ccccc12	0%	nt	nt	34%	1%
Brc1ccc(C=Nc2ccc(Nc3ccccc3)cc2)s1	?	i	-10%	13µM*	-18%
N=c1n(CCN2CCCC2)c2ccccc2n1CC(O)c1ccco1 (stereo not given)	?	nt	nt	15%	-2%
C=CCn1c(SCC(=O)Nc2ccc(F)cc2)nc2cc(C(=O)O)ccc2c1=O	-11%	i	-15%	-11%	15%
CCCOC(=O)c1ccc(NC(=O)c2nc3nc(C)cc(C)n3n2)cc1	?	-6%	-7%	?	-3%
CCN(CC)C1CCS(=O)(=O)C1 (stereo not given)	37%	-2%	-16%	0.19µM*	-18%
Cc1ccc(NC(=O)c2ccc(Cl)cc2Cl)c(C(=O)c2ccccc2)c1	nt	i	-9%	nt	nt
CCOC(=O)Nc1ccc2c(c1)N(C(=O)CCN1CCN3CCCC3C1)c1ccccc1CC2 (stereo not given)	-28%	-19%	-14%	15µM*	-1%
CCOC(=O)CC(=O)Nc1ccccc1C(=O)O	25%	nt	?	83%	24%
COc1ccc(S(=O)(=O)N2CCOCC2)cc1NC(=O)c1cc(C)oc1C	?	nt	nt	12µM*	-8%
CCCCn1c(N)c(N(CCOC)C(=O)c2cc(-c3ccc(F)cc3)nc3ccccc23)c(=O)[nH]c1=O	?	-7%	6%	?	-11%
CCSc1nc2c([nH]c3ccccc32)c(=O)n1C	nt	-30%	-8%	-22%	1%
CCOC(=O)CCSc1nc2c(c(C(F)(F)F)c1C#N)CCC2	9.3µM*	-12%	-10%	-27%	51%
CN(C)c1cccc(NC(=O)c2ccco2)c1	-11%	i	1%	86%	-4%
CCC1CN(CC(=O)NCc2ccc3c(c2)OCO3)Cc2ccc(Cl)cc2O1 (stereo not given)	nt	-12%	-6%	nt	nt
CC1=C(C(=O)Nc2ccccc2C(=O)N2CCC(C)CC2)SCCO1	13µM*	nt	nt	-24%	12%
Cc1ccc(NC(=O)CN2C(=O)c3cccnc3Oc3ccc(Cl)cc32)cc1	nt	-6%	-13%	nt	nt
COc1cccc(CC(=O)Nc2ccc(F)c(S(=O)(=O)N3CCOCC3)c2)c1	nt	-9%	-15%	nt	5%
CN(C)c1ccc(C(CNC(=O)c2ccccc2)N2CCc3ccccc32)cc1 (stereo not given)	nt	-8%	-10%	nt	nt
CC(=O)c1cccc(N(C(=O)CS(=O)CC(=O)Nc2ccc(F)cc2)C(C(=O)NC2CCCCC2)c2ccc(C)o2)c1 (stereo not given)	?	i	-15%	4.1µM*	-19%
